Test [1] can be described thus: NCI Yeast Anticancer Drug Screen. Data for the rad50 strain (AID 155).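 Note: 0% = growth of vehicle-only cultures of the same strain.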 To be noted: S. cerevisiae rad50 strain growth inhibition, active compounds read high. An outline of the steps: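 Cells are treated with compound, grown, and their growth is then scored against vehicle-only cultures of the same repair-deficient yeast strain.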
Test [2] can be described thus: NCI Yeast Anticancer Drug Screen. Data for the mec2-1 strain (AID 157). As to conditions: S. cerevisiae mec2-1 strain, active compounds read high. An outline of the steps: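 Strain: mec2-1 (DNA repair/cell cycle alteration). Compound exposure, then growth measured; inhibition expressed relative to vehicle.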
Test [3] in a line: NCI Yeast Anticancer Drug Screen. Data for the sgs1 mgt1 strain (AID 161).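 Note: 0% = growth of cultures given vehicle only.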 As to conditions: S. cerevisiae sgs1 mgt1 strain, active compounds read high. The method, boiled down: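 Test agents were incubated with a DNA-repair-mutant yeast strain. Growth was then read and compared against vehicle-treated controls.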
Test [4] in a line: NCI Yeast Anticancer Drug Screen. Data for the cln2 rad14 strain (AID 165).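 Note: 0% = growth equal to vehicle treated cultures.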 As to conditions: S. cerevisiae cln2 rad14 strain, active compounds read high. An outline of the steps: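 Compounds are applied to the cln2 rad14 yeast strain, and growth is then compared with that of vehicle-treated cultures to give inhibition.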
Test [5] in a line: NCI Yeast Anticancer Drug Screen. Data for the bub3 strain (AID 167). To be noted: S. cerevisiae bub3 mutant strain, active compounds read high. An outline of the steps:
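Part of a panel of yeast mutants defective in DNA damage repair or cell cycle regulation. Each strain is grown with compound, and inhibition is calculated relative to solvent-treated cultures.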

Test [6] in a line: NCI Yeast Anticancer Drug Screen. Data for the mlh1 rad18 strain (AID 175). To be noted: S. cerevisiae mlh1 rad18 strain growth inhibition, active compounds read high. The method, boiled down:
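Read-out is yeast growth inhibition, calculated against vehicle-only controls. The compound was applied to a strain engineered with DNA damage repair alterations.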

[7] abbreviates: at 5.0 µM (retest, dose inferred, filed as 0.5).
[8] abbreviates: at 50.0 µM (retest, dose inferred, filed as 5.0).

About 79,000 compounds went through this panel and 15% of them were active in at least one assay; those are over-represented in the sample as a whole. A number with no mark means an inactive call. Active and inactive are the calls of the source. Cut-off read from the data, not from the text of the source: active = growth inhibition above about 70%; inactive = the rest.

For `COC(=O)Cc1cn[nH]c1C(=O)OC`, the growth inhibition in test [1] (setting [7]) was -147%; in test [1] (setting [8]), 8%; in test [1] (at 50.0 µM) it was 9.2%; in test [2] (setting [7]), -51%; in test [2] (setting [8]), -45%; in test [2] (at 50.0 µM), 0.7%. Moreover, the growth inhibition is -65% in test [3] (setting [7]); -48% in test [3] (setting [8]); 1.7% in test [3] (at 50.0 µM); -66% in test [4] (setting [7]); -52% in test [4] (setting [8]); 29.6% in test [4] (at 50.0 µM). Also, the growth inhibition in test [5] (setting [7]) is -68%; in test [5] (setting [8]), -54%; in test [5] (at 50.0 µM), -15.2%; in test [6] (setting [7]), -117%; in test [6] (setting [8]), -94%; in test [6] (at 50.0 µM), 9.75%.

`O=C1NCCCNCCCNCCCNC(=O)c2cccc1n2`: the growth inhibition in test [1] (setting [7]) was 32%; in test [1] (setting [8]) it was 30%; in test [1] (at 50.0 µM), -41.7%; in test [2] (setting [7]) it was 23%; in test [2] (setting [8]), 21%; in test [2] (at 50.0 µM), -30.6%. Moreover, the growth inhibition in test [3] (setting [7]) is 21%; in test [3] (setting [8]), 24%; in test [3] (at 50.0 µM) it was -18.1%; in test [4] (setting [7]) it was 18%; in test [4] (setting [8]), 28%; in test [4] (at 50.0 µM), 5.3%. The growth inhibition in test [5] (setting [7]) is 23%; in test [5] (setting [8]) it was 26%; in test [5] (at 50.0 µM), 0.55%; in test [6] (setting [7]), 29%; in test [6] (setting [8]), 26%; in test [6] (at 50.0 µM), -15.2%.

`COc1ccc(/C=N/N=c2\[nH][nH]/c(=N\N=C\c3ccc(OC)c4ccccc34)c3ccccc23)c2ccccc12`: the growth inhibition is 15% in test [1] (setting [7]); 34% in test [1] (setting [8]); 57.6% in test [1] (at 50.0 µM); 0% in test [2] (setting [7]); 59% in test [2] (setting [8]); 47.5% in test [2] (at 50.0 µM). The growth inhibition in test [3] (setting [7]) is 4%; in test [3] (setting [8]), 76% (active); in test [3] (at 50.0 µM) it was 86.9% (active); in test [4] (setting [7]), -7%; in test [4] (setting [8]) it was 28%; in test [4] (at 50.0 µM) it was 37.6%. Also, the growth inhibition in test [5] (setting [7]) was 0%; in test [5] (setting [8]), 78% (active); in test [5] (at 50.0 µM), 33.4%; in test [6] (setting [7]) it was 12%; in test [6] (setting [8]) it was 85% (active); in test [6] (at 50.0 µM), 65%.

As for `OC(c1cc(-c2ccccc2)nc2cc(Cl)ccc12)C1CCCCN1` (stereo not given), the growth inhibition in test [1] (setting [7]) is -2%; in test [1] (setting [8]), -3%; in test [1] (at 50.0 µM), 8.7%; in test [2] (setting [7]), -3%; in test [2] (setting [8]) it was 3%; in test [2] (at 50.0 µM), 26.1%. Further, the growth inhibition in test [3] (setting [7]) is -1%; in test [3] (setting [8]), -2%; in test [3] (at 50.0 µM), 37%; in test [4] (setting [7]) it was -5%; in test [4] (setting [8]), -4%; in test [4] (at 50.0 µM) it was 15%. Moreover, the growth inhibition in test [5] (setting [7]) was -2%; in test [5] (setting [8]) it was -5%; in test [5] (at 50.0 µM), 75% (active); in test [6] (setting [7]), -2%; in test [6] (setting [8]), -3%; in test [6] (at 50.0 µM), 53.6%.

`COc1ccc(C(c2c(O)c3ccccc3oc2=O)N2CCOCC2)cc1` (stereo not given): the growth inhibition in test [1] (setting [7]) was -30%; in test [1] (setting [8]) it was -14%; in test [1] (at 50.0 µM) it was -8.2%; in test [2] (setting [7]) it was -10%; in test [2] (setting [8]), -6%; in test [2] (at 50.0 µM), -3.1%. Also, the growth inhibition was -13% in test [3] (setting [7]); -29% in test [3] (setting [8]); -34.9% in test [3] (at 50.0 µM); -19% in test [4] (setting [7]); -17% in test [4] (setting [8]); 76.5% (active) in test [4] (at 50.0 µM). Moreover, the growth inhibition in test [5] (setting [7]) is -14%; in test [5] (setting [8]) it was 22%; in test [5] (at 50.0 µM), -14%; in test [6] (setting [7]) it was -34%; in test [6] (setting [8]) it was -30%; in test [6] (at 50.0 µM), -12%.

Consider `N#CSc1ccc(Nc2ccc(SC#N)cc2)cc1`, for which the growth inhibition in test [1] (setting [7]) is 98% (active); in test [1] (setting [8]), 98% (active); in test [1] (at 50.0 µM) it was 98.4% (active); in test [2] (setting [7]), 99% (active); in test [2] (setting [8]), 99% (active); in test [2] (at 50.0 µM) it was 97.6% (active). Also, the growth inhibition is 99% (active) in test [3] (setting [7]); 99% (active) in test [3] (setting [8]); 98.4% (active) in test [3] (at 50.0 µM); 99% (active) in test [4] (setting [7]); 98% (active) in test [4] (setting [8]); 97.7% (active) in test [4] (at 50.0 µM). Further, the growth inhibition was 98% (active) in test [5] (setting [7]); 97% (active) in test [5] (setting [8]); 98.2% (active) in test [5] (at 50.0 µM); 99% (active) in test [6] (setting [7]); 94% (active) in test [6] (setting [8]); 97.8% (active) in test [6] (at 50.0 µM).

As for `COc1cc(/C=C/C(=O)Sc2ccccc2)cc(OC)c1O`, the growth inhibition was 1% in test [1] (setting [7]); 47% in test [1] (setting [8]); 74.7% (active) in test [1] (at 50.0 µM); 0% in test [2] (setting [7]); 58% in test [2] (setting [8]); 58.6% in test [2] (at 50.0 µM). Besides, the growth inhibition in test [3] (setting [7]) was -3%; in test [3] (setting [8]), 60%; in test [3] (at 50.0 µM), 59.2%; in test [4] (setting [7]), 2%; in test [4] (setting [8]), 38%; in test [4] (at 50.0 µM), 75.7% (active). Further, the growth inhibition in test [5] (setting [7]) was 2%; in test [5] (setting [8]), 70% (active); in test [5] (at 50.0 µM) it was 51%; in test [6] (setting [7]) it was -2%; in test [6] (setting [8]), 58%; in test [6] (at 50.0 µM), 50.6%.

In the case of `O=C1OC(CC(=O)c2ccccc2Cl)C(Cl)=C1Cl` (stereo not given), the growth inhibition was 6% in test [1] (setting [7]); 33% in test [1] (setting [8]); 38.1% in test [1] (at 50.0 µM); 7% in test [2] (setting [7]); 35% in test [2] (setting [8]); 12.6% in test [2] (at 50.0 µM). The growth inhibition is 39% in test [3] (setting [7]); 52% in test [3] (setting [8]); 58.9% in test [3] (at 50.0 µM); 16% in test [4] (setting [7]); 30% in test [4] (setting [8]); 46.6% in test [4] (at 50.0 µM). Moreover, the growth inhibition in test [5] (setting [7]) was 1%; in test [5] (setting [8]), 37%; in test [5] (at 50.0 µM) it was -0.55%; in test [6] (setting [7]), 23%; in test [6] (setting [8]), 62%; in test [6] (at 50.0 µM), 65.7%.

For the compound `Cc1ccc(C2C(O)=C(c3ccccc3)Sc3ccc(C)cc32)cc1` (stereo not given), the growth inhibition was 12% in test [1] (setting [7]); 33% in test [1] (setting [8]); 35.6% in test [1] (at 50.0 µM); -5% in test [2] (setting [7]); 77% (active) in test [2] (setting [8]); 2.45% in test [2] (at 50.0 µM). The growth inhibition in test [3] (setting [7]) was 5%; in test [3] (setting [8]), 74% (active); in test [3] (at 50.0 µM), 77% (active); in test [4] (setting [7]), -5%; in test [4] (setting [8]) it was 51%; in test [4] (at 50.0 µM) it was 23.2%. Further, the growth inhibition in test [5] (setting [7]) was -4%; in test [5] (setting [8]) it was 39%; in test [5] (at 50.0 µM), 13.4%; in test [6] (setting [7]), -8%; in test [6] (setting [8]) it was 81% (active); in test [6] (at 50.0 µM), 31.4%.

With `CC(C)CCOC(=O)c1ccc(O)cc1.[Zn+2]`, the growth inhibition in test [1] (setting [7]) was 5%; in test [1] (setting [8]), 36%; in test [1] (at 50.0 µM), 76.1% (active); in test [2] (setting [7]) it was -1%; in test [2] (setting [8]), 32%; in test [2] (at 50.0 µM) it was 65.6%. For the same compound, the growth inhibition is 3% in test [3] (setting [7]); 29% in test [3] (setting [8]); 76.8% (active) in test [3] (at 50.0 µM); 2% in test [4] (setting [7]); 17% in test [4] (setting [8]); 37% in test [4] (at 50.0 µM). Also, the growth inhibition in test [5] (setting [7]) was 53%; in test [5] (setting [8]), 86% (active); in test [5] (at 50.0 µM) it was 88.5% (active); in test [6] (setting [7]), 3%; in test [6] (setting [8]), 35%; in test [6] (at 50.0 µM) it was 84.2% (active).

For the origin of these results see PubChem BioAssay (NCI).
